# Assay results taken from the supplement of paper PMC5919970.
# Where a name gives a salt, the structure may show the parent alone. Over roughly 2,000 compounds, “fractional viability relative to vehicle” has its median near 0.91; the lowest 2% begin near 0.045. What follows is part of a selection rich in the lowest values, with near analogues and random picks from the rest.
# Test system: TYKNU
# Assay: fractional viability relative to vehicle; TYKNU is a high-grade serous ovarian cancer line; higher = less growth inhibition
# Settings: 72 h
# In short: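 TYKNU control cells or lentiCRISPRv2 knockout derivatives were seeded at 500 cells per well into drug-stamped 384-well plates holding a ~2100-compound library at 2 or 10 μM, in duplicate. Cells were grown at 37 °C in 5% CO2 in RPMI 1640 with 10% FBS, and drug treatment lasted 72 h. Viability was read by Cell Titer Glo luminescence. Duplicate treatment wells were averaged and normalised to duplicate control wells from the same plate position.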
# [1] = 2uM, genotype: DNM1L knockout (sgDNM1L #1)
# [2] = 2uM, genotype: sgCTRLA1 (non-targeting control)
# [3] = 10uM, genotype: DNM1L knockout (sgDNM1L #1)
# [4] = 10uM, genotype: sgCTRLA1 (non-targeting control)
SMILES,fractional viability [1],fractional viability [2],fractional viability [3],fractional viability [4]
CS(=O)(=O)N1CCN(Cc2cc3nc(-c4cccc5[nH]ncc45)nc(N4CCOCC4)c3s2)CC1,0.627,0.588,0.272,0.249
COc1ccc(-c2nc(N3CCOCC3)c3sc(CN(C)c4ncc(C(=O)NO)cn4)cc3n2)cn1,0.0583,0.0505,0.0565,0.0395
Cc1c(CN2CCN(C(=O)[C@H](C)O)CC2)sc2c(N3CCOCC3)nc(-c3cnc(N)nc3)nc12,0.214,0.238,0.175,0.15
O=C(Nc1c(Cl)cncc1Cl)c1ccc(OC(F)F)c(OCC2CC2)c1 [Roflumilast],0.966,0.959,0.921,1
Cc1cc(C)c(S(=O)(=O)n2cc(C)cc2C)c(C)c1,0.788,0.862,0.757,0.765
CC(C)NC[C@H](O)COc1ccc(CCOCC2CC2)cc1 [Levobetaxolol HCl],1.13,1.21,0.846,1.27
C=CC(=O)Nc1cc(Nc2nccc(-c3cn(C)c4ccccc34)n2)c(OC)cc1N(C)CCN(C)C,0.614,0.895,0.0431,0.0512
C=CC(=O)Nc1cccc(Nc2nc(Nc3ccc(NC4CN(CCF)C4)cc3OC)ncc2C(F)(F)F)c1,0.67,0.752,0.164,0.154
C=CC(=O)Nc1cc(Nc2nccc(-c3c[nH]c4ccccc34)n2)c(OC)cc1N(C)CCN(C)C,0.324,0.409,0.0466,0.0525
COc1nc(OCc2cccc(-c3ccccc3)c2C)ccc1CNCCNC(C)=O [PD-1/PD-L1 inhibitor 2],0.852,0.872,0.501,0.0875
O=C(/C=C\n1cnc(-c2cc(C(F)(F)F)cc(C(F)(F)F)c2)n1)NNc1ccccn1 [Verdinexor (KPT-335)],0.137,0.13,0.162,0.121
C[C@@H]1O[C@@H](O[C@H]2[C@H](Oc3cc(O)c4c(c3)O[C@H](c3ccc(O)cc3)CC4=O)O[C@H](CO)[C@@H](O)[C@@H]2O)[C@H](O)[C@H](O)[C@H]1O [Naringin],0.915,1.12,0.827,1
CN1CCC(Nc2nc(Nc3ccc(Oc4ccccc4)cc3)c3c(=O)[nH]cc(Br)c3n2)CC1,0.131,0.279,0.0286,0.0109
c1nc2c(NC3CCCCC3)nc(Nc3ccc(N4CCOCC4)cc3)nc2[nH]1 [Reversine],0.545,0.579,0.229,0.216
C=C1CC[C@H](O)C/C1=C/C=C1\CCC[C@]2(C)[C@@H]([C@H](C)/C=C/[C@H](C)C(C)C)CC[C@@H]12 [Vitamin D2],1.19,1.02,0.175,0.739
O=C1NC(=O)/C(=C/c2cccc(C(F)(F)F)c2)S1,0.748,0.945,0.687,0.786
COc1ccc2c(c1)CCC1C2CCC2(C)C(NCCCCCCN3C(=O)C=CC3=O)CCC12 (stereo unspecified),0.849,0.972,0.942,0.781
C[C@H]1O[C@@H](n2cc(F)c(=O)[nH]c2=O)[C@H](O)[C@@H]1O [Doxifluridine],1.11,1.13,0.893,1.06
CCCCc1oc2ccc(NS(C)(=O)=O)cc2c1C(=O)c1ccc(OCCCN(CCCC)CCCC)cc1 [Dronedarone HCl],0.712,0.919,0.0442,0.0545
CCCCc1oc2ccccc2c1C(=O)c1cc(I)c(OCCN(CC)CC)c(I)c1 [Amiodarone HCl],0.996,1.07,0.736,0.965
CN(CCOc1ccc(NS(C)(=O)=O)cc1)CCc1ccc(NS(C)(=O)=O)cc1 [Dofetilide],0.999,0.981,0.838,0.933
CN(C)c1nc(N(C)C)nc(N(C)C)n1 [Altretamine],1.05,1.07,0.977,1.03
CNC(=O)c1ccccc1Oc1nc(Nc2cc(OC)c(OC)c(OC)c2)ncc1Br,0.847,0.94,0.581,0.589
CN(CC(=O)N(Cc1ccc(C2CCCCC2)cc1)c1ccc(C(=O)O)cc1)S(=O)(=O)c1c(F)c(F)c(F)c(F)c1F,0.435,0.661,0.042,0.0176
FC(F)(F)c1ccc(/C=C/c2nc(COc3ccc(CCCCn4ccnn4)cc3)co2)cc1 [Mubritinib (TAK 165)],0.716,0.534,0.545,0.517
O=C1CCC[C@@H]2[C@H]3CCC[N+]4([O-])CCC[C@@H](CN12)[C@@H]34 (stereo partly specified) [Oxymatrine],0.927,1.15,0.812,1.1
CC1=CC(=O)NS(=O)(=O)O1 [Acesulfame Potassium],1.16,1.13,0.791,1.17
Cc1ccc(S(=O)(=O)/C=C/C#N)cc1,0.0925,0.0355,0.0225,0.01
CC(C)(C)c1ccc(S(=O)(=O)/C=C/C#N)cc1,0.119,0.091,0.0418,0.0217
